Test results: PubChem BioAssay AID504339 (National Center for Advancing Translational Sciences (NCATS), 2011)
The whole screen tested about 390,000 compounds, of which about 17,000 (4.4%) were called active. Not shown: some 8% with an inconclusive outcome. What follows is part of a selection rich in actives, with near analogues and random picks from the rest. Values without a mark were called inactive. Calls follow the shape of the dose curve; as a rule, active = well fitted inhibition curve with a large enough effect; inconclusive = small, poorly fitted or top-dose-only effect; inactive = no such curve, though single readings can be large or run the other way.

Each compound was assayed against Lysine-specific demethylase 4A (Homo sapiens) (UniProt O75164) (assay: qHTS Assay for Inhibitors of JMJD2A-Tudor Domain). Conditions: AlphaScreen JMJD2A-Tudor / H3K4me3 peptide binding; series mostly up to 114 µM; activity change, negative = inhibition: at the top concentration.
Lysine-specific demethylase 4A (Homo sapiens), sequence (O75164 whole entry, looked up, the tested form may be a part): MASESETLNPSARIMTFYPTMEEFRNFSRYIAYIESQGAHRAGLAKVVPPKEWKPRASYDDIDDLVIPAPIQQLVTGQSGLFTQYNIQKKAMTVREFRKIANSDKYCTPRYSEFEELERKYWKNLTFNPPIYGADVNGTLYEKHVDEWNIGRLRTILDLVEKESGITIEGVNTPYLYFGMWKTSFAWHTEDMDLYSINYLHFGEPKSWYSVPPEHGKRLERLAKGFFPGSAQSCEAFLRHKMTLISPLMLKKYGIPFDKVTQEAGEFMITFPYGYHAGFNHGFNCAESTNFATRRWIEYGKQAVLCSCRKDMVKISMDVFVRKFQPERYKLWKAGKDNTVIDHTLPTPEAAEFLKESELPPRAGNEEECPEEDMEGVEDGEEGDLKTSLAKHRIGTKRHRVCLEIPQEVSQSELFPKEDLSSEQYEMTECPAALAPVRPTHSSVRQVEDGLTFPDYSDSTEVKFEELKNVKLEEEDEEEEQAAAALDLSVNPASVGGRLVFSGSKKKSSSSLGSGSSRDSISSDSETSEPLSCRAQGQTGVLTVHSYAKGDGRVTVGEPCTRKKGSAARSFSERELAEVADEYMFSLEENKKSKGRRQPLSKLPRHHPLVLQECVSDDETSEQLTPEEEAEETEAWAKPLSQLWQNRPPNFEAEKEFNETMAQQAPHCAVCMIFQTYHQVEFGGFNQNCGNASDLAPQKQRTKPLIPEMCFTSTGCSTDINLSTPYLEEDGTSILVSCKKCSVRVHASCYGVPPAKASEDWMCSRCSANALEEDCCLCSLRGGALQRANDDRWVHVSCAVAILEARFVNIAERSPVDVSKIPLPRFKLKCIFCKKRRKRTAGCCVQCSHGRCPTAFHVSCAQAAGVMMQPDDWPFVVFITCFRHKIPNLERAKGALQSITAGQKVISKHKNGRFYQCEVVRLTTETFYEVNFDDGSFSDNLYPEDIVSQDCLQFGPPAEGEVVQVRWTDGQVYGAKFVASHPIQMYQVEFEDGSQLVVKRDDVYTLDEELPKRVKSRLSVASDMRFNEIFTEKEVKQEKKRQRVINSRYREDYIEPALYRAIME
% is scaled to controls: 0 for no effect and ±100 for the full control effect; potency is read from the fitted curve at half-maximal effect.
Also: nearly all actives have a fitted effect of over 50% in size.

How did the “activity change, negative = inhibition” value turn out when `O=C(c1ccco1)N(Cc1nc2ccccc2c(=O)[nH]1)C1CCCC1` was run?
Its value is -5.22%.

Which “activity change, negative = inhibition” value does the source give for `COc1ccc(NC(=O)C(c2ccccc2)N2Cc3ccccc3C2=O)cc1` (centres undefined) here?
The value was -26%.

`COc1ccc(-c2c(C)c3ccc(O)c(CN4CCN(C)CC4)c3oc2=O)cc1OC` was tested. Which “activity change, negative = inhibition” value did it give?
Its value is -13.6%.

`CCCC12CN3CC(C)(CN(C1)C3c1ccccc1Cl)C2=O` (centres undefined) was tested. Which “activity change, negative = inhibition” value did it give?
Its value is 2.75%.

How did the “activity change, negative = inhibition” value turn out when `CCN(CC)C(=O)CCC(=O)Nc1ccc(C(=O)OC)cc1` was run?
The value was -13.2%.

Which “activity change, negative = inhibition” value does the source give for `Cc1ccc(-c2nnc(SCC(=O)NCc3ccccc3)nc2-c2ccc(C)cc2)cc1` here?
The value was -35.5%.

Which “activity change, negative = inhibition” value does the source give for `O=C(O)CSc1nnc(-c2ccc3c(c2)OCO3)n1-c1ccccc1` here?
The value was -4.9%.

For `Cc1ccc(NC(=O)c2cc(-c3ccc(C)o3)nc3ccccc23)nc1`, which Potency is on record?
Its Potency is 35.5 µM (active).

For `COc1ccc(CCNC(=O)Cn2c(=O)n(-c3ccccc3)c(=O)c3c(C)c(C)sc32)cc1OC`, which “activity change, negative = inhibition” value is on record?
The value was -16.7%.

Which “activity change, negative = inhibition” value does the source give for `CCOc1cc(C(=O)O)ccc1OCCOc1ccccc1` here?
The value was -10.9%.

Which “activity change, negative = inhibition” value does the source give for `O=C1COc2ccc(S(=O)(=O)Nc3ccc(OC(F)(F)F)cc3)cc2N1` here?
Its value is -9.36%.

`Cc1cccc(NC(=O)N2CCN(C)c3ncccc32)c1C` was tested. Which “activity change, negative = inhibition” value did it give?
The value was -19.5%.

Which “activity change, negative = inhibition” value does the source give for `Cc1ccc(OCC(=O)OCc2cc(=O)n3nc(C4CC4)sc3n2)cc1C` here?
The value was -12.3%.

How did the “activity change, negative = inhibition” value turn out when `Oc1ccc(-n2nnnc2SCc2c(F)cccc2Cl)cc1` was run?
Its value is -7.53%.

`CCn1c(Cc2cccs2)nnc1SCC(=O)c1ccc(C)cc1` was tested. Which “activity change, negative = inhibition” value did it give?
The value was -28.2%.

For `CCc1c(C)sc(NC(=O)C2c3ccccc3Oc3ccccc32)c1C(=O)OC(C)C`, which “activity change, negative = inhibition” value is on record?
Its value is 4.47%.

Which “activity change, negative = inhibition” value does the source give for `COc1ccc(-c2nn(-c3ccccc3)cc2CN2CCCO2)c(F)c1` here?
Its value is -26%.

For `O=C(NC(=S)Nc1cc(C(F)(F)F)ccc1N1CCOCC1)c1ccc(-c2cccc(Cl)c2)o1`, which “activity change, negative = inhibition” value is on record?
Its value is -15.9%.

For `Cc1ccc(C(=O)NCCc2nnc(SCC(=O)Nc3cccc(C(=O)O)c3)n2C)cc1`, which “activity change, negative = inhibition” value is on record?
Its value is -5.52%.

With `Cc1ccc2nc(/C(C#N)=C/c3ccccc3F)[nH]c2c1` as the compound, how does the “activity change, negative = inhibition” value read?
The value was -15.7%.

How did the “activity change, negative = inhibition” value turn out when `COCCn1c(SCC(=O)Nc2nc(C)cs2)nnc1C(C)C` was run?
Its value is -6.34%.

With `O=C(Nc1ccccc1F)C(c1ccccc1)N1Cc2ccccc2C1=O` (centres undefined) as the compound, how does the “activity change, negative = inhibition” value read?
Its value is -11.9%.

With `CCOc1ccc(C2/C(=C(/O)c3ccc4c(c3)CC(C)O4)C(=O)C(=O)N2CCCn2ccnc2)cc1` (centres undefined) as the compound, how does the “activity change, negative = inhibition” value read?
The value was -35.2%.

Which Potency does the source give for `O=C(NCCCNCc1ccccc1)c1ccc(/C=N/O)nc1` here?
Its Potency is 7.94 µM (active).

With `COC(=O)c1cc(NC(=O)c2sc3ccccc3c2Cl)cc(C(=O)OC)c1` as the compound, how does the “activity change, negative = inhibition” value read?
Its value is -8.5%.

For `Cc1c(Cl)c([N+](=O)[O-])nn1Cc1ccc(C(=O)N/N=C\c2cc(Cl)ccc2O)o1`, which activity change, negative = inhibition is on record?
Its activity change, negative = inhibition is -25.2% [at 57.1 µM].

`CC(C)(C)n1nnnc1C(c1ccccc1F)N1CCN(C(=O)c2ccco2)CC1` (centres undefined) was tested. Which “activity change, negative = inhibition” value did it give?
Its value is 6.92%.

With `COC(=O)c1ccc(NC(=O)c2cc(S(=O)(=O)N3CCC(C)CC3)cn2C)cc1` as the compound, how does the “activity change, negative = inhibition” value read?
The value was -10.5%.

How did the “activity change, negative = inhibition” value turn out when `CCOc1cccc(CC(=O)N2CCc3c([nH]c4ccccc34)C2c2ccc(OC)cc2)c1OCC` (centres undefined) was run?
Its value is -31.5%.

For `CCC(=O)N1CCc2cc(Br)cc(S(=O)(=O)Nc3ccc(C)cc3C)c21`, which “activity change, negative = inhibition” value is on record?
The value was -6.73%.

For `O=C(c1ccc(Cl)cc1)n1nc(-c2cccnc2)nc1NCc1ccc(F)cc1`, which “activity change, negative = inhibition” value is on record?
The value was -2.08%.

How did the “activity change, negative = inhibition” value turn out when `COC(=O)CC1Oc2ccccc2-n2cc(-c3ccccc3)nc21` (centres undefined) was run?
Its value is -2.24%.

Which “activity change, negative = inhibition” value does the source give for `CCCN(CCC)C(=O)C1CCCN(c2ncnc3c2nc2n3CCCCC2)C1` (centres undefined) here?
Its value is -0.641%.

With `CCCCN1C(=O)CCC(C(=O)O)C1c1ccc(OC)cc1` (centres undefined) as the compound, how does the Potency read?
The Potency was 89.1 µM (active).

For `Cc1cccc(N2CCN(C(=O)c3ccccc3NC(=O)C3CCCCC3C(=O)O)CC2)c1` (centres undefined), which “activity change, negative = inhibition” value is on record?
The value was -8.22%.

How did the Potency turn out when `COc1ccc(/C(O)=C2\C(=O)C(=O)N(Cc3ccco3)C2c2ccc(OC)cc2OC)cc1` (centres undefined) was run?
The Potency was 20 µM (active).

Which Potency does the source give for `C=C(C)C(=O)Nc1cccc(C2=NOC3(C2)C[C@H](C(N)=O)N(C(=O)C(c2ccccc2)c2ccccc2)C3)c1` (some centres undefined) here?
The Potency was 11.2 µM (active).

Which Potency does the source give for `CCCCCCCCOC1OC(CO)C(O)C(O)C1NC(C)=O` (centres undefined) here?
The Potency was 79.4 µM (active).

`OC(COCc1ccco1)CN1CCN(c2ccccc2)CC1` (centres undefined) was tested. Which Potency did it give?
Its Potency is 2.51 µM (active).

For `COc1cc2nc(SCc3ccc(F)cc3)n3nc(CCn4c(C)nc5ccccc54)nc3c2cc1OC`, which “activity change, negative = inhibition” value is on record?
The value was -21.7%.

How did the “activity change, negative = inhibition” value turn out when `O=C(c1cccc(Cl)c1)N1CCN(Cc2ccccc2)CC1` was run?
Its value is -11%.

With `CCOc1ncccc1C(=O)NNC(=O)c1cccc(S(=O)(=O)Nc2ccccc2OC)c1` as the compound, how does the “activity change, negative = inhibition” value read?
Its value is -5.52%.

How did the “activity change, negative = inhibition” value turn out when `O=C(CSc1ncn[nH]1)Nc1ccnc2ccccc12` was run?
Its value is -14.5%.

With `O=C(C1CCC1)N1CCN(c2ccccc2)CC1` as the compound, how does the “activity change, negative = inhibition” value read?
Its value is 3.47%.

For `Cc1ccc(NC(=O)Cn2cnc3nc4c(cc3c2=O)CCCC4)cc1Cl`, which “activity change, negative = inhibition” value is on record?
The value was 4.15%.

With `COc1ccc(N2CC(NS(=O)(=O)c3ccc4ccccc4c3)CC2=O)cc1` (centres undefined) as the compound, how does the “activity change, negative = inhibition” value read?
The value was -0.687%.

`COc1ccc(Cn2ccn(Cc3cccc(OC)c3)c(=O)c2=O)cc1` was tested. Which “activity change, negative = inhibition” value did it give?
The value was -12.8%.

How did the Potency turn out when `COc1cccc(-c2nn(-c3ccccc3)cc2/C=C(\C#N)C(=O)NCCCn2ccnc2)c1` was run?
Its Potency is 44.7 µM (active).

For `Cn1c(=O)c2sccc2n2c(CCC(=O)NCc3ccccc3Cl)nnc12`, which “activity change, negative = inhibition” value is on record?
The value was -16%.
